We go through 52 molecules from ChEMBL document CHEMBL4513216, “Probing the Open Global Health Chemical Diversity Library for Multistage-Active Starting Points for Next-Generation Antimalarials” (ACS Infect Dis, 2020).

In all, about 68,000 compounds went through this assay and about 2,700 (4%) showed an effect of 50% or more. What follows is part of a selection rich in strong results, with near analogues and random picks from the rest.

This assay deals with Plasmodium berghei. As to the kind of experiment: Screen against P. berghei liver stage (PbLuc), transformed with Luciferase, at 2uM. Type of assay: functional, HepG2. The note with it: tested at 2 uM.
Consider `COc1ccc2c3c1CN(C(C)=O)CC3=CC(C)(C)CO2`, for which the INHIBITION is recorded as 22.01%.
For `Nc1nc(CCNc2ncnc3c2CCN(C(=O)C2CC2)C3)cs1` the value was -26.81%; for `O=C(C1CCOCC1)N1CCN(CC2CC2)c2ncccc2C1`, 51.27%; for `CCN1CCOC(CNCc2ccc(C)s2)C1` (configuration not stated), -19.02%.
Turning to `Cc1nnsc1C(=O)NCc1cccnc1N1CCCC(O)C1` (configuration not stated), the INHIBITION is on record as 41.59%.
For `CCCC(C)NCc1cnc(-c2cccc(C)c2)nc1` (configuration not stated), the INHIBITION is 56.47%.
To `COc1ccc(C(=O)N2CCC(Nc3cccnn3)CC2)c(OC)c1` belongs -51.92%; to `Cc1ncsc1CCN(C)C(=O)C(c1cccnc1)N1CCOCC1` (configuration not stated), -13.13%; to `CNC(=O)[C@H]1C[C@H]2CN(C(=O)Nc3ccc(F)cc3)C[C@@H]1O2`, 56.15%.
For `O=C(NCCNc1ncccn1)C1CC(=O)N(CC2CC2)C1` (configuration not stated) the value was 4.96%; for `O=C1CC(c2ccccc2)C2(CCN(C(=O)c3cnccn3)CC2)N1` (configuration not stated), 20.87%.
For `CCS(=O)(=O)N1CCc2ccc(NC(=O)Nc3ccccc3C)cc21` the value was -7.56%; for `COCc1nnc(C(=O)N(C)Cc2cnc3ccccn23)o1`, 80.13%.
As for `Cn1cc(C2CCCN2C(=O)COCCOc2ccccc2)cn1` (configuration not stated), the INHIBITION is reported as -24.75%.
In the case of `CN1CCCC(N2CCN(c3nc4ccccn4c3C#N)CC2)C1` (configuration not stated), the INHIBITION was 38.1%.
For `CCn1nc(C)c(CNC(=O)NCC(C)(O)c2ccc(C)o2)c1C` (configuration not stated) the value was -109.32%; for `Cc1cccc(-c2ncc(CNC(C)Cc3ccncc3)cn2)c1` (configuration not stated), 24.23%.
To `O=C1CC2(CCN(c3nncs3)C2)CN1c1ccc2c(c1)OCCO2` (configuration not stated) belongs 58.16%; to `Cc1ccc(-c2cc(CN3CCc4cnc(C)nc4C3)on2)cc1`, -34.82%; to `Cn1nccc1C(=O)N1CCC(c2ncc(Cl)cc2S(C)(=O)=O)CC1`, 76.78%.
To `Cc1nc(N2C[C@@H](CN3CCCCC3)[C@@H](CO)C2)c2sccc2n1` belongs -38.35%; to `Cc1ccc(NCCCNc2nccc(-c3cn(C)nc3C)n2)nc1`, 37.5%; to `CCc1cnc(CN(C(C)=O)C2CCN(CCc3cnn(C)c3)C2)o1` (configuration not stated), 1.61%.
`CCc1ccc(NC(=O)N2C[C@H]3CC[C@@]4(N=C(C)N(C)C4=O)[C@H]3C2)cc1`: the INHIBITION was 17.4%.
Turning to `N#CCCCOc1cccnc1NC(=O)CCC1CCCC1`, the INHIBITION is listed as -54.22%.
Take `Cc1ccc(OCCCNC(=O)NC(C)c2nncn2C)cc1` (configuration not stated): the INHIBITION is -10.5%.
With `CSCc1noc(CN2CC(Cc3ccccc3)CC2=O)n1` (configuration not stated), the INHIBITION was 6.75%.
To `O=C(CCn1ncc2c(Cl)cccc21)NCC1CC1` belongs 20.8%; to `Cc1cccc(NCCNc2ccc(C#N)cn2)n1`, 60.79%.
As for `COC[C@]1(O)CCN(Cc2cnc(N3CCOCC3)nc2)CC1(C)C`, the INHIBITION amounted to 52.31%.
To `Cn1ccnc1C(O)c1ccccc1N1CCN(Cc2ccsc2)CC1` (configuration not stated) belongs -16.2%; to `CCn1cc(CN2CCc3nc(N4CCOCC4)nc(O)c3CC2)cn1`, 7.86%.
`CCN(Cc1ccncc1)CC1(O)CCN(C(=O)c2cccc(C)c2)C1` (configuration not stated): the INHIBITION is listed as 45.73%.
On to `CN(CCCc1cnn(C)c1)Cc1cc2n(n1)CCNC2`, for which the INHIBITION is 19.66%.
For `CC(C)c1nc(CN2CCCC2Cn2cccn2)no1` (configuration not stated) the value was -97.56%; for `COCCN1C[C@@H](C(=O)O)[C@H](c2ccccc2C)C1`, 42.2%; for `CC(=O)N1CCN(C(=O)c2snnc2C)[C@H]2CS(=O)(=O)C[C@H]21`, -3.73%.
For `CC(=O)Nc1ccc(-n2cncn2)c(F)c1`, the INHIBITION came out at 8.5%.
Take `CC(C)c1nnc2n1CCN(C(=O)c1ccc(Cn3cccc3)cc1)C2`: the INHIBITION amounted to 15.08%.
To `N[C@H]1CN(CCCOc2ccccc2)C[C@@H]1C1CC1` belongs 18.64%.
To `COCc1cccc(CNC(=O)c2c(C)noc2C(C)C)c1` belongs 49.9%; to `c1ccc(N2CC[C@@H]3CN(Cc4ccncc4)CCO[C@@H]3C2)cc1`, -19.36%; to `CC(C)n1cnc2c(N3CCCC3)nc(C3CCNCC3)cc21`, 14.39%.
On to `CCc1ccc(S(=O)(=O)Nc2ccn(CC(=O)OC)n2)cc1`, for which the INHIBITION is 11.9%.
To `CCCc1cc(CNc2cc(CCC)nc3ccnn23)on1` belongs -15.75%; to `CCN(CC1CCCO1)C(=O)Nc1cc(C(N)=O)ccc1OC` (configuration not stated), 84.53%; to `Cc1nc(N2CCOCC2)nc2c1CCN(C(=O)C1(C#N)CC1)CC2`, -24.04%.
For `c1ccc2oc(N3CCC(c4nncn4C4CC4)CC3)nc2c1` the value was 15.02%; for `CC(C)N(CCCNC(=O)C1CCCN(C(N)=O)C1)S(C)(=O)=O` (configuration not stated), 26.18%; for `c1cc(CN2Cc3nccn3CC(Cn3cncn3)C2)ccn1` (configuration not stated), -6.68%.
To `O=C(c1cccc2cccnc12)N1CCCC(n2ccnc2)C1` (configuration not stated) belongs 54.2%.
As to `CC(C)(CN1CCC(Cc2ccc(CO)cc2)C1)N1CCOCC1` (configuration not stated), the INHIBITION worked out at -57.88%.
